IMPase Li cell = cell-permeable IMPase inhibitors with lithium potentiation. CHO-M1 cells, IP1 TR-FRET (IP-One), carbachol + lithium. Potency, µM (doses to about 59.4 µM), for the others: at the highest dose activity, negative = IMPase inhibition, most hits filed as inhibitors. 210,000 tested, 0.35% active. AID 1457;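 further: IP1 builds up when IMPase is blocked and the TR-FRET signal falls; potency means the concentration at half of the fitted maximal effect; plate controls were basal vehicle for no effect and high inhibitor control for full effect; nearly all actives have a fitted effect of over 50% in size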
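Lithium-sensitised IP1 accumulation assay; M1-expressing CHO cells treated 30 min at 37C with compound. Competitive antibody detection by time-resolved FRET followed a 10 min room-temperature lysis step.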
IMPase cell inh = cell-permeable inhibitors of inositol monophosphatase (IMPase) | CHO-M1 cells, IP1 accumulation, HTRF TR-FRET ratio | inhibition (IP1 accumulation), % at 46.1 µM | 120,000 tested, under 10 active; active means well fitted curve in the direction sought with a large enough effect in the signal ratio, not every such curve was filed as active; inconclusive means small, poorly fitted or top-dose-only effect, or a change in a side signal; inactive means no such curve, though single readings can be large or run the other way; the % refers to the signal ratio;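 further: cells stimulated with carbachol in lithium chloride buffer; plate controls were DMSO basal wells for no effect and reference inhibitor wells for full effect; higher means more IMPase inhibition seen as more IP1 and lower FRET ratio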
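CHO-M1 cells (CHO stably expressing M1 receptor), compound up to 46 uM final, stimulated with carbachol (50 uM as added) in buffer with 50mM LiCl, pH 7.4, 30 min at 37C. Cytosolic IP1 read by TR-FRET; AC50 from Hill fits.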
HPGD inh = inhibitors of human 15-hydroxyprostaglandin dehydrogenase (HPGD). purified HPGD, NADH fluorescence kinetic, PGE2 substrate. Potency, µM, inactives show at the top dose activity change, negative = inhibition, usual class: inhibitors. 150,000 tested, 4.3% active; active means well fitted inhibition curve with a large enough effect, not every such curve was filed as active; inconclusive means small, poorly fitted or top-dose-only effect, or another doubt; inactive means no such curve, though single readings can be large or run the other way; further: potency means the concentration at half of the fitted maximal effect
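20 nM HPGD preincubated 15 min at room temperature with compound in 50 mM Tris-HCl pH 8, 0.01% Tween 20. Started with 1 mM NAD+ and 30 uM prostaglandin E2; NADH fluorescence (360/450 nm) read 5 times over 30-s intervals, last minus first.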
ALDH1A1 inh = blocks purified human ALDH1A1 activity | 220,000 tested, 7.3% active | P00352 | Potency, µM (doses to about 75.3 µM), inactives show top-dose activity, negative = inhibition, hits mostly inhibitors | AID 1030 | Purified ALDH1A1, NADH fluorescence, propionaldehyde substrate; active means well fitted inhibition curve with a large enough effect, not every such curve was filed as active; inconclusive means small, poorly fitted or top-dose-only effect, or another doubt; inactive means no such curve, though single readings can be large or run the other way;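 further: potency means the concentration at half of the fitted maximal effect; plate controls were no enzyme wells and a reference inhibitor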
ALOX12 inhib = blocks human 12-lipoxygenase activity | P18054 | purified 12-hLO, xylenol orange hydroperoxide absorbance | Potency, µM (titrated, usually from 57.1 µM), for inactives: at the top dose activity change, negative = inhibition, most hits filed as inhibitors | 150,000 tested, 0.12% active | AID 1452; further: potency means the concentration at half of the fitted maximal effect; nearly all actives have a fitted effect of over 55% in size
Target sequence (P18054 whole entry, looked up): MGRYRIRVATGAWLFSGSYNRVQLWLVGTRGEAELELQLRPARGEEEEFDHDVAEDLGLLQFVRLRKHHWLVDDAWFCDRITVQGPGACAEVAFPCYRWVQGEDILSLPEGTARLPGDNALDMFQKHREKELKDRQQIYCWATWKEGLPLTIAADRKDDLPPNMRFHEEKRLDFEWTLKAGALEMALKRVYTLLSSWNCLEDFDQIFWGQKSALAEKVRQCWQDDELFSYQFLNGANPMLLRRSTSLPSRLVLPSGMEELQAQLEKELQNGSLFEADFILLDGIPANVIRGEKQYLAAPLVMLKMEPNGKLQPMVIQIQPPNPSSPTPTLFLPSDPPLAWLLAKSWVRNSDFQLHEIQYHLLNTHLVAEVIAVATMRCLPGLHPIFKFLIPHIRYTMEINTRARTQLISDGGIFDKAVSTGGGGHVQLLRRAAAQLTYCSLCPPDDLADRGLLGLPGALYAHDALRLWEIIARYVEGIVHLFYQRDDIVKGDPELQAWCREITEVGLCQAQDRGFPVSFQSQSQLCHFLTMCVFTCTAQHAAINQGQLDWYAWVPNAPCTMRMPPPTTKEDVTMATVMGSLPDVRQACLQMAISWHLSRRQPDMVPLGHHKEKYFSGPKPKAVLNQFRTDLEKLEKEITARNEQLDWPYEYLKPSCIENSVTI
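Purified human 12hLO (150 nM), preincubated 15 min with compound, then 40 uM arachidonic acid for 30 min, room temperature, Hepes pH 7.0 with 0.01% Triton X-100. Hydroperoxide detected by ferrous iron/xylenol orange; 573/405 nm absorbance ratio gives reaction progress.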
NPSR antag = antagonists of human neuropeptide S receptor cAMP signaling; CHO-NPSR cells, cAMP TR-FRET, antagonist mode; 220,000 tested, 1% active; Potency, µM (highest dose often 38.3 µM), for the others: at the highest dose activity change, negative = inhibition, usual class: inhibitors; Q6W5P4; further: potency means the concentration at half of the fitted maximal effect; nearly all actives have a fitted effect of over 50% in size
An asterisk follows results filed as active; ? = inconclusive; · = not tested or not shown; [ ] = remark or other dose. An excerpt weighted towards active compounds, which were near 8.9% of everything screened. Unless noted, the call rests on the fitted dose curve; in most records, active means well fitted curve in the direction sought with a large enough effect; inconclusive means small, poorly fitted or top-dose-only effect, or another doubt; inactive means no such curve, though single readings can be large; an effect the other way counts as inactive or inconclusive. Unless noted, on the % scale 0 is the no-effect control and ±100 the full control effect.

SMILES	IMPase Li cell	IMPase cell inh	HPGD inh	ALDH1A1 inh	ALOX12 inhib	NPSR antag
CC(=O)c1ccc(Nc2c3c(c(C#N)c4nc5ccccc5n24)CCC3)cc1	6.0%	-6.7	-13.8%	7.3%	-4.9%	13.2%
CCC1C(=O)N=C(SCC(=O)Nc2ccc(C(=O)OC)cc2)NC1=O (stereo not drawn)	18.5%[38.3 µM]	7.8	14.1µM*	2.5%	1.8%	4.3%[46.1 µM]
CCNC(=O)Cc1ccc(Br)cc1	33.5%[38.3 µM]	0.4	-18.6%	3.8%	9.0%	3.1%[46.1 µM]
CC1(C(=O)OCc2cc(=O)n3cc(Br)ccc3n2)CC1(Cl)Cl (stereo not drawn)	-27.0%	·	·	20µM*	·	-14.3%
CCOCCCNC(=O)CN1C(=O)/C(=C\c2ccc(C)cc2)Sc2ccccc21	13.5%	·	-15.0%	8.3%	-0.2%	-15.5%
O=C(CNC(=O)c1cccc(F)c1)N/N=C/c1ccc(O)c([N+](=O)[O-])c1	-1.0%	5.8	-14.3%	6.2%	1.1%	-19.7%
CC(NC(=O)c1cc(=O)[nH]c2ccccc12)c1ccccc1 (stereo not drawn)	7.8%	·	·	0.1%	·	11.5%
CCN(CC)c1ccc(/C=N/N2CCOCC2)cc1	10.4%	22.8	-17.7%	22.4µM*	2.9%	-21.3%[46.1 µM]
O=C(NC1CCCc2ccccc21)C1CCN(S(=O)(=O)c2ccccc2F)CC1 (stereo not drawn)	-3.9%	·	-12.8%	?	-0.9%	2.7%
CC(=O)Nc1ccc(C(=O)OCC(=O)Nc2ccc(N3CCOCC3)cc2)cc1	18.1%	·	·	17.8µM*	·	2.3%
COc1ccc(-c2[nH]ncc2CN2CCCO2)c(F)c1	5.4%	·	·	?	·	-13.1%
CN(C)C(=O)c1c(NC(=O)c2ccco2)sc2c1CCCCC2	5.4%	-6.9	-15.9%	?	-6.8%	5.7%
O=C(CNC(=O)c1ccc(F)cc1)N/N=C/c1ccc(O)c([N+](=O)[O-])c1	3.9%	7.7	25.1µM*	?	0.3%	-17.0%
Cc1cccc(C(=O)NC(=S)Nc2ccc(Cc3ccncc3)cc2)c1	16.7%[38.3 µM]	6.9	?	20µM*	?	-15.8%[46.1 µM]
CCOC(=O)CNS(=O)(=O)c1cc(-c2nnc(Nc3cccc(O)c3)c3ccccc23)ccc1C	·	6.4	·	·	·	·
N#CCCn1c(=O)c(CCc2ccccc2)nc2cnc(Oc3cccc(Cl)c3)nc21	6.6%	·	0.2%	10µM*	-6.4%	·
CCN(CC)S(=O)(=O)c1ccc(/C=C/C(=O)Nc2ccc(F)cc2F)cc1	·	7.9	·	20µM*	-1.5%	-15.9%[46.1 µM]
O=C(CSc1nc2c(c(=O)[nH]1)CCC2)Nc1cccc(Cl)c1	-4.4%[38.3 µM]	-0.3	14.1µM*	-0.1%	-9.1%	-15.1%[46.1 µM]
COc1ccc(-c2nn(CCC(=O)O)cc2/C=C2\SC(N)=NC2=O)cc1	-0.3%	-5.7	11.2µM*	4.2%	2.7%	8.9%
CCOc1cc(CNn2nnnc2N)cc(Cl)c1OCC(=O)NC(C)(C)C	-6.8%[38.3 µM]	-8.1	-11.3%	3.5%	-3.0%	-4.6%[46.1 µM]
CN(C)c1ncc2nc(CCc3ccccc3)c(=O)n(C3CC3)c2n1	2.7%	·	·	?	·	·
O=[N+]([O-])c1ccc(Cl)c(/C=N/n2c(-c3cccnc3)n[nH]c2=S)c1	-5.3%	-7.2	8.91µM*	7.94µM*	-1.0%	-15.7%
CNC(=O)C1=C(C)NC(=S)NC1c1cccs1 (stereo not drawn)	-4.7%	·	·	-2.3%	·	20.9%
O=C(O)CCn1cc(/C=C\C(=O)c2ccc(Cl)cc2)c(-c2cccc(Br)c2)n1	8.4%	-1.2	25.1µM*	?	-2.6%	?
O=C(NCc1ccccc1)c1csc2c1CCCCC2	7.1%[38.3 µM]	10.8	8.91µM*	17.8µM*	-0.3%	-15.1%[46.1 µM]
SMILES	IMPase Li cell	IMPase cell inh	HPGD inh	ALDH1A1 inh	ALOX12 inhib	NPSR antag
COc1ccc(-n2c(C)cc(/C=N/Nc3nnc(C)n3N)c2C)cc1	14.3%	-0.6	-18.9%	12.6µM*	-2.9%	27.8%
Cc1ccc(-c2nc(N3CCOCC3)sc2C(=O)N2CCCCC2)cc1	-1.3%	1.7	-0.2%	7.94µM*	-2.7%	-20.5%
CCNc1c2c(nc3ccccc13)CC(C)(C)CC2=O	23.4%	10.0	-5.4%	14.1µM*	-1.0%	0.4%[46.1 µM]
O=C(CN1C(=O)COc2ccc(S(=O)(=O)N3CCCC3)cc21)NC1CC1	·	·	·	·	·	4.4%
Cc1ccc(S(=O)(=O)NNC(=O)c2cnn(-c3ccccc3)c2-n2cccc2)cc1	19.7%[38.3 µM]	7.2	-4.8%	0.178µM*	-23.3%	?
COC(=O)c1cc(NC(=O)CSC2=NCCS2)cc(C(=O)OC)c1	9.7%	·	·	12.6µM*	·	-14.0%
Cc1ccc(NC(=O)/C(Cl)=C\c2ccccc2)cc1	13.0%[38.3 µM]	2.6	-22.2%	3.98µM*	-10.0%	-0.9%[46.1 µM]
CC(C)Cc1nc(SCc2cccnc2)c2c(=O)n(C)c(=O)n(C)c2n1	16.7%	·	·	7.08µM*	·	-38.7%
COc1ccc2c(CC(=O)N3CCN(S(=O)(=O)c4cccs4)CC3)coc2c1	3.9%[38.3 µM]	-5.2	-5.4%	2.82µM*	-9.8%	-8.0%[46.1 µM]
CCNC(=S)Nc1ccc(N2CCCCC2)cc1	-2.7%	·	·	25.1µM*	·	-1.1%
CC(=O)NC(Cc1cccc(F)c1)C(=O)NC1CCN(c2nnnn2-c2ccccc2)CC1 (stereo not drawn)	9.1%	·	·	1.41µM*	·	-6.7%
COc1ccc(N2C(=O)/C(=C/c3cccs3)NC2=S)cc1	16.0%	·	3.55µM*	3.16µM*	1.4%	-23.9%
O=C(CSc1nc(-c2ccc(Cl)cc2)[nH]c(=O)n1)Nc1cccc(Cl)c1	·	·	·	·	·	-12.9%
NC(=O)c1ncn(C2OC(CO)C(O)C2O)c1N (stereo not drawn)	-11.6%	·	-14.2%	0.3%	-1.6%	·
O=c1oc2ccccc2c2c1C(c1ccc(Cl)cc1)Nc1ccc3ccccc3c1-2 (stereo not drawn)	19.8%[38.3 µM]	-4.7	?	?	-8.4%	?
Brc1ccc(-c2nnc(-c3ccccc3Br)o2)cc1	-12.1%[38.3 µM]	9.7	?	?	-18.4%	-13.3%[46.1 µM]
CCOc1ccc(NC(=O)CN2CCN(CC(=O)Nc3cc(OC)cc(OC)c3)CC2)cc1	21.9%[38.3 µM]	10.8	-10.8%	11.2µM*	1.6%	-17.5%[46.1 µM]
Cc1ccc(NC(=O)Cn2nc(C)c([N+](=O)[O-])c2C)cc1C	5.4%	·	·	20µM*	·	-6.5%
CC1=Nn2c(nnc2C2CCCCC2)SC1	11.9%[38.3 µM]	6.3	28.2µM*	?	-6.1%	2.8%[46.1 µM]
CC1(C)CC(=O)c2c(nc3ccccc3c2N)C1	28.8%[38.3 µM]	-3.2[1.84 µM]	?	?	5.1%	-3.4%[46.1 µM]
